Screens: PubChem, The Scripps Research Institute Molecular Screening Center
TEAD-YAP block: TEAD-YAP interaction inhibition; inhibition, % at 9.12 µM; AID 1259422; HEK-TIYL cells, TEAD-Gal4/YAP UAS-luciferase luminescence; hit rate 1.4% among 640,000; in the data active means inhibition above about 32%;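 further: 0% = median of test compound wells and 100% = reference inhibitor wells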
GPR151 activ: activators of human GPR151. hit rate 1% among 650,000. activation, % at 11.2 µM. AID 1508602. PathHunter beta-arrestin GPR151 cells, luminescence; in the data active means activation above about 4.9%;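 further: 0% = median of compound wells and 100% = cells with positive control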
MITF inh: human MITF inhibition, primary screen; O75030; hit rate 0.91% among 650,000; inhibition, % at 2.6 µM; AlphaScreen MITF homodimerization, bead proximity signal; in the data active means inhibition above about 50%;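 further: 0% = vehicle wells with protein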
FBW7 activator: activators of human E3 ligase FBW7; AlphaScreen FBW7–phospho-cyclin E peptide binding, activator screen; normalized activity (activation), % at 26.1 µM; hit rate 0.13% among 650,000; AID 1259310; in the data active means normalized activity above about 1.9%;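 further: purified mutant Fbw7 with reduced substrate affinity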
Target sequence (Q969H0 whole entry, looked up): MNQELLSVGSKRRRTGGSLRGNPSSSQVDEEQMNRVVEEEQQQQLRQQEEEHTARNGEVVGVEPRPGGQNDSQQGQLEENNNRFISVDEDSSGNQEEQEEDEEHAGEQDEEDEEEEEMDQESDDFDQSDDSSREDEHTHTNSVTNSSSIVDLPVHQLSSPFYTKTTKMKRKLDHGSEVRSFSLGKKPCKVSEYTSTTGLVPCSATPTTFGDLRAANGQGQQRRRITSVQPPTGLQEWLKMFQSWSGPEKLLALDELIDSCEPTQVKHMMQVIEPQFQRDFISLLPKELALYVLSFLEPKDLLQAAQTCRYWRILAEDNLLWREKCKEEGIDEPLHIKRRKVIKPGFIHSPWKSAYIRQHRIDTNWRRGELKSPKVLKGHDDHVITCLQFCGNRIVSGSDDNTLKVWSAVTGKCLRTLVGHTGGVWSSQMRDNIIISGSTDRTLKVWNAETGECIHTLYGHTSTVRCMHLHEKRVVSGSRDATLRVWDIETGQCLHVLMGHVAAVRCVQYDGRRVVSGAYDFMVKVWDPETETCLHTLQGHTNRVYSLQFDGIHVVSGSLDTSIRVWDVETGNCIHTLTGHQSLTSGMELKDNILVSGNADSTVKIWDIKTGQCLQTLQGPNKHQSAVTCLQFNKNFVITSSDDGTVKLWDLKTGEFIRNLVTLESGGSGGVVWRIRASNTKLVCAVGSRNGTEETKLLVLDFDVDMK
* = called active by the depositor; x = no result given. Shown are actives, neighbours in structure and some others; about 3.4% of the full set was active somewhere.

SMILES | TEAD-YAP block | GPR151 activ | MITF inh | FBW7 activator
CCOC(=O)c1c(NC(=O)CSc2nnc(CNC(=O)c3cccc(F)c3)n2-c2ccc(OCC)cc2)sc2c1CCC2 | 8 | 3 | 8 | 0
CCc1ccc(NC(=O)c2c(C)oc3ccc(OC)cc23)cc1 | -2 | -2 | 7 | 1
CCc1c(C)c(C#N)c2nc3ccccc3n2c1Nc1ccc(N(CC)CC)cc1 | 15 | -1 | 19 | 0
CCOC(=O)N1CCN(c2c(NCc3cccnc3)c(=O)c2=O)CC1 | 3 | -1 | -6 | 0
CN(C)/C=C/C=C/C=C1\CCC/C(=C\C=C\N(C)C)C1=O | 8 | -1 | 78* | 0
COc1ccc(C(=O)c2cc([N+](=O)[O-])ccc2N2CCN(C)CC2)cc1 | 49* | -1 | 15 | 1
Cc1ccc(NC(=O)C2C3NC(=S)N(c4ccc(Cl)cc4)C2(C)Oc2ccccc23)c(C)c1 (configuration not stated) | 19 | 0 | 26 | 0
CC(=O)Nc1ccnn1C1CCN(Cc2cnc(-c3ccccc3C)nc2)CC1 | 41* | -2 | 9 | 0
Cn1c(=O)c2c(SCC(=O)Nc3nccs3)nc(-c3ccco3)nc2n(C)c1=O | 0 | 0 | 16 | 0
CCN(CCCNC(=O)CNC(=O)Cn1cnc2sc3c(c2c1=O)CCCC3)Cc1ccccc1 | 6 | -1 | 12 | 0
Nn1cnn2c(SCc3ccc(Cl)cc3Cl)nnc12 | 8 | -1 | 11 | 0
CC(C)n1cnc2c(NCc3nc4ccccc4[nH]3)nc(Nc3ccc(C(F)(F)F)cc3)nc21 | 56* | 0 | -16 | 0
OCCC1CCCCN1c1ccnc2c(-c3ccccc3F)cnn12 (configuration not stated) | 63* | 0 | -8 | 0
O=C1NC(=S)N/C1=C\c1ccc(O)cc1 | 10 | 2 | 5 | 0
c1ccc(-n2ncc3c(NC4CCCCCCCCCCC4)ncnc32)cc1 | -5 | 1 | 31 | 0
COc1cccc(N2C(=O)/C(=C/c3ccc([N+](=O)[O-])o3)C(=O)NC2=S)c1 | 12 | -2 | 71* | 0
Nc1ccc(Oc2ccc3c(c2)C(=O)N(CCO)C3=O)cc1 | 42* | -1 | -1 | 0
O=C(Nc1cccc(O)c1)c1cc(-c2ccc(Cl)cc2)on1 | 81* | -3 | -9 | 0
COc1cccc(/C=N/NC(=O)c2cccc(N)c2)c1O | 67* | 1 | 34 | 0
CC(C)C(=O)NC(c1ccccc1)c1ccc2cccnc2c1O (configuration not stated) | 90* | -1 | 28 | -1
O=C1Nc2c(C(F)(F)F)cccc2C12SCCS2 | 34* | 0 | 8 | 0
CCc1ccc(NC(=O)c2ccc(F)c(S(=O)(=O)N(CC)Cc3ccccc3)c2)cc1 | -2 | 0 | -5 | 0
COc1ccc(CCNc2nc(NCCCN3CCCC3=O)nc3c2ncn3-c2ccsc2)cc1 | 7 | -2 | 16 | 0
CC(C)C(=O)NC(c1ccco1)c1ccc2cccnc2c1O (configuration not stated) | 64* | -2 | 44 | -2
CC1(C)NC(=O)N(CN2CCN(C(c3ccccc3)c3ccccc3)CC2)C1=O | 1 | 1 | 2 | 0
SMILES | TEAD-YAP block | GPR151 activ | MITF inh | FBW7 activator
O=C(CSc1nc2ccc(NC(=O)c3ccccc3Br)cc2s1)NCCc1ccccc1 | -1 | -2 | 14 | 0
COc1ccc(/C=C(/C#N)c2nc3c(s2)CC(C)CC3)cc1 (configuration not stated) | -12 | 1 | 7 | 0
NC(=O)c1ccc(-c2nc(NCCCN3CCCC3=O)c3ncn(-c4ccccc4)c3n2)cc1 | 55* | 1 | 14 | 0
COc1ccc(C2=N/C(=C\c3cc(Br)ccc3OC)C(=O)O2)c(Cl)c1 | 0 | 2 | 4 | 0
c1cc2c(cc1Nc1nc(N3CCCCC3)nc(N3CCCCC3)n1)OCO2 | -5 | -2 | 1 | 2.2*
Cc1ccc2cc3c(nc2c1)OCC(=O)N(Cc1ccccc1)C3 | 48* | 3 | 3 | 0
CC1=C(C#N)C(c2c(F)cccc2Cl)C(C#N)=C(C)N1 | 7 | 1 | -9 | 0
Fc1cc(-c2ccnc(Nc3ccc(-c4ncn[nH]4)cc3)n2)cc(N2CCOCC2)c1 | 74* | 2 | 1 | 0
Cc1ccc(S(=O)(=O)Cn2nnnc2CN2CCN(c3ccccc3)CC2)cc1 | 0 | 0 | -1 | 0
Cc1csc(NC(=O)c2sc3nc(C)c4c(c3c2N)CCCC4)n1 | 94* | 0 | -3 | 0
Oc1ccc(/C=C/c2ccc3ccccc3n2)cc1 | 85* | -10 | -6 | 1
N#Cc1nc(N2CCCC2)nc(N2CCCC2)n1 | 37* | 0 | 4 | 0
COC(=O)c1cccc(S(=O)(=O)N2CCC(c3nc4ccccc4s3)CC2)c1 | 4 | 1 | 14 | 0
CCCCCCc1cc2c(=O)c(-c3ccccc3)coc2cc1OC | 3 | -1 | 11 | 0
Oc1ccc(-c2cnc3ccccc3n2)cc1 | 52* | -10 | -6 | 0
CCN(c1ccccc1)S(=O)(=O)c1cc(C(=O)Nc2ccc(Oc3ccccc3)cc2)ccc1F | 49* | 1 | 18 | 0
CC(=O)c1c(C)[nH]c(C(=O)N2CCN(c3cccc(Cl)c3)CC2)c1C | 52* | 1 | 8 | 0
c1ccc(-c2cnc(N3CCC4(CC3)OCCO4)nc2)cc1 | 70* | -11 | 2 | 0
Cc1ccc(-c2csc(/C(C#N)=C\Nc3ccc(S(N)(=O)=O)cc3)n2)cc1 | 9 | 2 | 6 | 2.7*
O=C1OC(c2cccc(F)c2)=N/C1=C\c1ccccc1 | 36* | -7 | -3 | 0
O=C1CC(c2ccccc2)CC(O)=C1C=NCc1ccccc1Cl (configuration not stated) | 51* | 2 | 7 | 0
O=C(O)C1C(C(=O)Nc2ccc(Cl)cc2)C2C=CC1C21CC1 (configuration not stated) | -13 | -1 | 18 | 1
CCOC(=O)C1=C(Cn2nnc(C(=O)OC)c2C(=O)OC)NC(=O)NC1c1ccccc1 (configuration not stated) | 0 | 0 | 8 | 0
Cc1ccc(Cn2c(NC(=O)C3CCCCC3)nc3ccccc32)cc1 | 13 | -1 | -1 | 0
O=C1OC(c2ccc(-c3ccccc3)cc2)=N/C1=C\c1cccc(F)c1 | -3 | 0 | -3 | 0
SMILES | TEAD-YAP block | GPR151 activ | MITF inh | FBW7 activator
Cc1nc(N2CCCc3ccccc32)c2cc(C)sc2n1 | 46* | 0 | -13 | 0
N#Cc1ccc(Oc2ccc(N3C(=O)c4ccc(Oc5ccccc5)cc4C3=O)cc2)cc1 | 3 | 2 | 8 | 0
CCCOCc1cc(CN2CCN(C)CC2)c(O)c2ncccc12 | 7 | -2 | 94* | -1
Clc1nc(Cl)nc(Nc2ccccc2)n1 | 12 | 1 | 5 | 2.2*
Cc1cccc(N(CC(=O)Oc2ccc(Cl)cc2)S(C)(=O)=O)c1 | -3 | 1 | 0 | 0
Cc1ccc(OC(=O)/C=C/c2cc([N+](=O)[O-])ccc2Cl)cn1 | 11 | 1 | 11 | 0
Cc1c2c(=O)n(-c3nc4ccccc4s3)[nH]c2cc(=O)n1Cc1ccccc1 | -3 | 1 | 71* | 0
C=CCN1/C(=C/C=C/c2sc3ccccc3[n+]2CC=C)Sc2ccccc21 | 89* | -1 | 45 | 0
Cc1nc(N)sc1C(=O)N/N=C/c1c(Cl)ccc(Cl)c1Cl | 9 | 1 | 15 | 2.5*
